From PubChem BioAssay AID2107 (National Center for Advancing Translational Sciences (NCATS), 2009)
About 20 (0.008%) of roughly 240,000 compounds were called active. Roughly 1% stayed inconclusive and do not appear here. These entries were drawn from the full list. A number with no mark means an inactive call. Calls come from the whole dose curve; as a rule, active = well fitted inhibition curve with a large enough effect; inconclusive = small, poorly fitted or top-dose-only effect, or effect the other way; inactive = flat fitted curve, though single readings scatter.

Target: Alpha-galactosidase A (Homo sapiens) (UniProt P06280)
Sequence (P06280 32-429 limits assumed): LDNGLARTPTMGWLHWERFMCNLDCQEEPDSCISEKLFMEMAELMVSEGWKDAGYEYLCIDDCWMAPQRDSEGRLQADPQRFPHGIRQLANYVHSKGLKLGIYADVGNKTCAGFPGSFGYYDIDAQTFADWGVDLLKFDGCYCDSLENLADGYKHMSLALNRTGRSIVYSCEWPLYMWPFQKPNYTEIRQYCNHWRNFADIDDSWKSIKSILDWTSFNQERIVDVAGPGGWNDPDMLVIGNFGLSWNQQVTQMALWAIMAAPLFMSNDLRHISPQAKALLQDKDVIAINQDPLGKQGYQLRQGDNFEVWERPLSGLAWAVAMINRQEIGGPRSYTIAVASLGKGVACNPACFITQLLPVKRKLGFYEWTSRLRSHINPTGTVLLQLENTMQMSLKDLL
Assay: qHTS Assay for Inhibitors and Activators of Human alpha-Galactosidase From Spleen Homogenate;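 note: 0% = enzyme with vehicle and -100% = no enzyme basal signal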
Settings: 4MU-alpha-Gal fluorescence, 40 min; series mostly up to 80 µM
From the text: NIH Chemical Genomics Center [NCGC] NIH Molecular Libraries Probe Production Centers Network [MLPCN] MLPCN Grant: R03 MH084842-01 Assay Submitter (PI): Wei Zheng NCGC Assay Overview: Alpha-galactosidase is a homodimeric glycoprotein that hydrolyzes the terminal alpha-galactosyl moieties from glycolipids and glycoproteins. Deficiency of this enzyme results in Fabry Disease with progressive accumulation of globotriaosylceramide and other glycosphingolipids in vascular endothelial cells that causes renal failure, myocardial infarction and stroke, and premature death in patients. It has been reported that the improper folding and trafficking of alpha-galactosidase resulting from genetic mutations may account for a significant number of Fabry patients. […] We optimized this alpha-galactosidase assay in 1536-well plate format for identification of novel small molecule inhibitors or activators with structures other than the sugar analogs in order to develop new pharmacological chaperones. In particular, this assay is directed towards discovering compounds active in more natural setting, tissue homogenate, that may have been missed by screens of the purified enzyme under more stringent conditions.
NCGC Assay Protocol Summary: This is a fluorogenic enzyme assay with 4-methylumbelliferyl-alpha-D-galactopyranoside as the substrate and human spleen homogenate containing alpha-galactosidase as the enzyme preparation. Upon hydrolysis of this fluorogenic substrate, the resulting product, 4-methylumbelliferone (which excites at 365 nm and emits at 440 nm) can be detected by a fluorescence plate reader. Data were normalized to the controls for basal activity (without enzyme) and 100% activity (with enzyme). The AC50 values were determined from concentration-response data modeled with the standard Hill equation. Assay buffer: 50 mM citric acid (titrated with potassium phosphate to pH 5.0), 0.01% Tween-20 (pH 5.0 is an optimal condition for this enzyme assay) 1536-well assay protocol for the alpha-galactosidase from human spleen homogenate: (1) Add 2 ul/well spleen homogenate (1 ug) (2) Add 23 nL compounds in DMSO solution. The final titration was 0.5 nM to 58 uM. (3) Add 2 ul of substrate (1 mM final) (4) Incubate at 37C for 40 min (5) Add 2 ul stop solution (1M NaOH and 1M Glycine mixture, pH 10) (6) Detect the assay plate in a ViewLux plate reader (PerkinElmer) with Ex=365 nm and Em=440nm. Keywords: Alpha-galactosidase, Fabry Disease, pharmacological chaperone, chaperone therapy, high throughput screening, alpha- galactosidase inhibitor, MLSMR, MLSCN, NIH Roadmap, qHTS and NCGC

SMILES | activity change, negative = inhibition
COC(=O)Cc1csc(/N=C/c2c(O)n(-c3cccc(C(F)(F)F)c3)c(=O)c3ccccc23)n1 | inactive
C/C(CCN1CCCCc2nc(C)c(C)cc21)=N\O[C@@H](C)c1cn([C@@H]2COC[C@@H]2O)nn1 | 2.02% [at 17.5 µM]
Cc1nc(C(=O)NCc2ccccc2)sc1C1(C)CC(c2cccnc2)=NO1 (configuration not stated) | inactive
CCOC(=O)c1cc(C)nc(S(C)(=O)=O)c1C#N | inactive
Cc1cc2oc(=O)cc(-c3ccccc3)c2c(C)c1/C=C/c1ccc(F)cc1 | inactive
CCOc1ccc(NC(=O)COc2ccc(C(=O)NC3CCCc4ccccc43)cc2OC)cc1 (configuration not stated) | inactive
O=C(COC(=O)c1ccc(Cl)nc1)NCc1ccc2c(c1)OCO2 | inactive
COc1cc(OC)c2c(C)cc(=O)oc2c1C(CCN1CCCCC1)c1ccc(N(C)C)cc1 (configuration not stated) | inactive
COCCCNC(=S)NCCNc1nc2cc(C)c(C)cc2cc1C#N | inactive
O=C(O)c1ccc(/C=C2/SC(=S)N(c3cccc(C(F)(F)F)c3)C2=O)cc1 | inactive
CCO[C@@H]1OC(C(=O)NCc2nc3ccccc3[nH]2)=C[C@H](C2CCCCC2)[C@H]1CCCO | inactive
C=CCCN(C(Cc1ccccc1)C(=O)OC)S(=O)(=O)c1cc(Br)ccc1Br (configuration not stated) | inactive
COc1ccc(CN2CCC(=O)c3ccccc3S2(=O)=O)cc1 | inactive
CCOC(=O)C1=C(C)NC2=C(C(=O)CC(C)(C)C2)C1c1ccsc1 (configuration not stated) | inactive
O=C(NCC1CC1)C1(C(F)(F)F)C/C(=C\CCO)CCCO1 (configuration not stated) | inactive
Cc1scc(C(=O)NNC(=S)NCC(C)C)c1C | inactive
CCCN1CCC(=O)N(C(CSc2ccc(C)cc2)Cc2ccccc2)CC1 (configuration not stated) | inactive
Cc1cc(C(=O)OCC(=O)N2c3ccccc3NC(=O)C2(C)C)c(C)n1-c1ccccc1 | inactive
O=C1/C(=C\c2ccccc2Cl)SC(=S)N1CCC(=O)N1CCCc2ccccc21 | inactive
COc1cccc(N(C(=O)c2ccn[nH]2)C2(C(=O)Nc3c(C)cccc3C)CCCCC2)c1 | inactive
OCC1(Cc2ccccc2C(F)(F)F)CCN(Cc2cccc3cnccc23)CC1 | inactive

SMILES | activity change, negative = inhibition
C=C1/C(=C\C=C2\CCCC3(C)C2CCC3C(C)/C=C/C(O)C2CC2)CC(O)CC1O (configuration not stated) | inactive
Cc1noc(C)c1-c1ccc2ncnc(NCc3ccc4[nH]ccc4c3)c2c1 | inactive
CC(=O)OCC(NC(=O)C(Cc1ccccc1)NC(=O)OC(C)(C)C)C1OC(n2ccc(=O)[nH]c2=O)C(OC(C)=O)C1OC(C)=O (configuration not stated) | inactive
COc1ccc(C2CC(O)(c3ccccc3)Oc3cc(C)cc(C)c32)cc1 (configuration not stated) | inactive
Cn1c(N)c(C(=O)COC(=O)/C=C/c2ccc(OC(F)F)cc2)c(=O)n(C)c1=O | inactive
COc1ccc(Br)cc1C1C2C=CCC(C)C2C(=O)N1Cc1ccccc1 (configuration not stated) | inactive
N#CC1=C(N)Oc2c(ccc3cccnc23)C1c1ccncc1 (configuration not stated) | inactive
COC(=O)C1(C(C)=O)CC2=CC[C@H]3C(=O)N(c4ccccc4)C(=O)[C@H]3[C@@H]2Cc2ccccc2[C@@H]1C[N+](=O)[O-] (some centres not stated) | inactive
N#Cc1ccc(OCc2nnc(-c3ccc([N+](=O)[O-])cc3)o2)cc1 | inactive
CCOCCOC(=O)C(C)Oc1ccc(Oc2ncc(C(F)(F)F)cc2Cl)cc1 (configuration not stated) | inactive
CSc1ccccc1N1CCN(CCCCCC(=O)NC2CCCc3ccccc32)CC1 (configuration not stated) | inactive
Cc1cc(N(C)C)nc(Cl)n1 | inactive
Cc1cccc(NC(=S)NCCc2ccc(F)cc2)c1C | inactive
CCn1c(SCC(=O)N/N=C/c2ccncc2)nc2ccccc21 | inactive
Cc1ccc(Br)cc1 | inactive
COc1ccc(C(=O)C2CCCN(C(=O)c3cnsn3)C2)c(C)c1 (configuration not stated) | inactive
CC(C)(C)c1ccc(OC2=CS(=O)(=O)c3ccccc32)cc1 | inactive
CCn1cc(C(=O)NCCCN2CCCCCC2)c(=O)c2cc(S(=O)(=O)N3CCc4ccccc4C3)ccc21 | inactive
Cc1ccc(C)c(NS(=O)(=O)c2cc(Br)cnc2N)c1 | inactive
CCN(CC)/[N+]([O-])=N/Oc1cc(O/[N+]([O-])=N/N2CCCC2CO)c([N+](=O)[O-])cc1[N+](=O)[O-] (configuration not stated) | inactive
CCn1c(NC(=O)c2nn(C)cc2Br)nc2ccccc21 | inactive

SMILES | activity change, negative = inhibition
O=C(/C=C/Sc1ncn[nH]1)c1ccc(Cl)cc1 | inactive
Cc1cc(C)nc(SC(C)C(=O)N/N=C/c2cccs2)n1 (configuration not stated) | inactive
CCN(CC)CCN1C(=O)C(=O)/C(=C(/O)c2cnn(-c3ccccc3)c2C)C1c1cccs1 (configuration not stated) | inactive
Cc1cc(F)ccc1S(=O)(=O)N1CCCOC1CNC(=O)C(=O)NCCC1=CCCCC1 (configuration not stated) | inactive
CN(Cc1nc2ccc(F)cc2[nH]1)Cc1nc(CC2CC2)no1 | inactive
COc1ccc(C(CCN2CCOCC2)c2c(OC)cc(OC)c3c2OC(=O)CC3c2ccc(OC)cc2)cc1 (configuration not stated) | inactive
O=C1C2C(c3ccccc3)CC=CC2C(c2ccoc2)N1Cc1ccccc1 (configuration not stated) | inactive
O=C1C[C@@H](c2ccc3ccccc3c2)N1S(=O)(=O)c1ccccc1[N+](=O)[O-] | inactive
Cc1onc(-c2c(Cl)cccc2Cl)c1C(=O)NNC(=O)c1c(-c2c(Cl)cccc2Cl)noc1C | inactive
COc1ccc(C(=O)C[n+]2ccc(N)c(C)c2C)cc1 | inactive
CCN(C(=O)COC(=O)c1cc(NS(=O)(=O)c2ccc(Cl)c([N+](=O)[O-])c2)ccc1O)C1CCCCC1 | inactive
Cc1ccc(-c2nn(-c3ccccc3)cc2C(=O)Nc2cccc(S(=O)(=O)N3CCOCC3)c2)cc1 | inactive
CCc1nc(C)cn1S(=O)(=O)c1cc([N+](=O)[O-])ccc1Cl | inactive
COc1ccc(CN2CCC(c3nc4ccc(Cl)cc4[nH]3)CC2)cc1 | inactive
O=C(COc1ccc(NC(=O)c2ccccc2[N+](=O)[O-])cc1)c1ccc(F)cc1 | inactive
C=C1CCN(C(CC(C)C)C(=O)N2CCOCC2)S(=O)(=O)c2ccccc21 (configuration not stated) | inactive
CC(C)C[C@@H](N)c1nnc(SCC(=O)c2ccc(Cl)cc2)o1 | inactive
Fc1ccc(Cl)cc1-c1nc(Nc2ccncc2)c2nccnc2n1 | inactive
Cc1scc(C(=O)NNC(=S)NCc2ccccc2)c1C | inactive
Cc1cccc(-[n+]2c(-c3cccc(Br)c3)[nH]c3nc4ccccc4nc32)c1 | inactive
